The list is not random: actives were taken first. Their share in the collection is about 19%.
DT40 TDP1 CPT = DT40-hTDP1 cell growth loss with CPT | actives 12% (n = 420,000) | chicken DT40 Tdp1-/-;hTDP1 cells + 20 nM CPT, ATP luminescence, 48 h | AID 686979 | Potency, µM (top dose mostly 46.2 µM), actives largely listed as inhibitors; note: nearly all actives have a fitted effect of over 55% in size
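Chicken DT40 Tdp1-/- cells stably complemented with human TDP1 were seeded at 400 cells/well in medium containing 20 nM camptothecin, exposed to pin-transferred compounds, and grown at 37 °C for at least 48 hr. Viability was read as ATP luminescence.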
DT40 TDP1 no CPT = qHTS for Inhibitors of human tyrosyl-DNA phosphodiesterase 1 (TDP1): qHTS in cells in absence of CPT; DT40 Tdp1-/- hTDP1 cells, no CPT, ATP luminescence, 48 h; Potency, µM (series often up to 46.2 µM), hits mostly inhibitors; actives 15% (n = 420,000); note: nearly all actives have a fitted effect of over 55% in size
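Cells were dispensed at 400 per well, compounds added by pin tool, plates incubated ≥48 hr at 37 °C, then CellTiter-Glo added for 30 min at room temperature before luminescence reading. Line: DT40 Tdp1-/- complemented with hTDP1; camptothecin omitted.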
HT1080NT lethal = kills 2HG-producing HT-1080-NT fibrosarcoma cells. HT-1080-NT fibrosarcoma viability, CellTiter-Glo ATP luminescence, 48 h. Potency, µM (titrated, usually from 46.1 µM), hits mostly cytotoxic. actives 1.6% (n = 360,000). AID 686970;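 note: NT is the 2HG producing partner of a matched IDH1 knockdown line; nearly all actives have a fitted effect of over 55% in size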
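HT-1080-NT; 750 cells/well; 5% FBS RPMI; 48 h compound, 37 degrees C; CellTiter-Glo luminescence; curve fitting and curve-class assignment.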
IL1B secr inh = blocks inflammasome-driven IL-1 beta release | THP-1 LPS/ATP IL-1B secretion, AlphaLISA, 16 h; active compounds read low | actives 4.7% (n = 360,000) | activity change, % at 57.5 µM | AID 743279; in the data active = activity change below about -50%; inconclusive = mostly about -30% to -49%
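THP-1 cells pretreated 1 hr with compounds (up to 57.5 uM final), then stimulated with LPS (250 ng/mL final) plus ATP (1.25 mM final); secreted IL-1B measured by AlphaLISA after 16 hr, decreased signal indicating inhibition.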
HT1080 IDH1KD tx = kills HT-1080 cells with IDH1 knockdown; HT-1080 IDH1 knockdown viability, ATP luminescence, 48 h; Potency, µM (highest dose often 46.1 µM), hits mostly cytotoxic; actives 2% (n = 360,000); AID 686971
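Luminescent ATP read-out (CellTiter-Glo, 10 min at room temperature) after 48 h compound exposure at 37 °C gave viability of IDH1-knockdown HT-1080 cells. Activity was normalised to DMSO and cell-free wells, then fitted as concentration-response curves.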
A number is an active result; – = inactive; ? = inconclusive; · = not tested or not shown; ! = a repeat was not active; [ ] = remark or other dose. Unless noted, calls come from the whole dose curve; as a rule, active = well fitted curve in the direction sought with a large enough effect; inconclusive = small, poorly fitted or top-dose-only effect, or another doubt; inactive = no such curve, though single readings can be large; an effect the other way counts as inactive or inconclusive.

SMILES	DT40 TDP1 CPT	DT40 TDP1 no CPT	HT1080NT lethal	IL1B secr inh	HT1080 IDH1KD tx
O=C(NC1CCN(Cc2ccccc2)CC1)c1cccc(S(=O)(=O)Nc2ccc(SC(F)F)cc2)c1	23.1µM	?	?	–	–
Cc1cccc(C)c1OCC(=O)N(Cc1ccco1)Cc1ccco1	?	23µM	·	·	·
O=C(NCCc1ccc(Cl)cc1)c1cc(S(=O)(=O)N2CCCCC2)c[nH]1	23µM	9.2µM	–	–	–
COc1ccc2nc(N3CCCC(C(=O)NCCc4ccc(OC)c(OC)c4)C3)sc2c1 (centres undefined)	?	13µM	–	–	–
Cc1ccc(-c2nc3ccc(Cl)cc3c(=O)n2O)cc1	?	16µM	–	–	–
O=C1C=C(c2ccc(O)cc2)C[C@@H](c2ccc(Cl)cc2)C1	?	?	–	-75.4	–
CCOC(=O)c1cnn2c(C(F)(F)F)cc(-c3ccccc3)nc12	?	–	–	–	–[9.24 µM]
Cc1nc(SCC(=O)c2cc3ccccc3oc2=O)c(C#N)c(-c2ccccc2)c1C(=O)Nc1ccccc1	?	18µM	–	–	–
O=C1C2CCCN2C(=O)N1CCCCN1CCN(CCO)CC1 (centres undefined)	–	–	–	–	–
CC(C)(C)OC(=O)N[C@@H](C(=O)OC(C)(C)C)c1ccc(Br)cc1	?	–	–	–	–
OCCC1CN(Cc2cccc(-n3cccn3)c2)CCN1Cc1ccccc1 (centres undefined)	–	–	–	–	–
COc1ccc(F)cc1COc1nc(C)nc2ccccc12	?	18µM	–	–	–
Cc1ccccc1Nc1nc(Nc2ccccc2C)nc(SC2=NCCS2)n1	23µM	21µM	?	?	?
Cc1ccc(S(=O)(=O)N(C)CCCC(=O)N2CCN(C=O)CC2)cc1	–	–	–	–	–
CC(C)c1ccc(OCC(=O)NNC(=S)NC(=O)C2CC2)cc1	?	14.6µM	?	–	?
O=C(CSC1CS(=O)(=O)c2cc([N+](=O)[O-])ccc21)NNC(=O)c1ccc(Cl)cc1 (centres undefined)	5.2µM	2.3µM	–	–	–
COc1ccc(-c2ccccc2NC(=O)C2CCCN(Cc3ccc(C)o3)C2)cc1 (centres undefined)	?	?	–	–	–
N#Cc1ccc(-c2nc3ccc(Cl)cn3c2Cc2ccsc2)cc1	?	?	–	–	–
CCOC(=O)[C@H]1[C@H]2COc3ccc(OC)cc3[C@@H]2N2C(=O)c3cc(C)ccc3NC(=O)[C@@]12C	–	–	–	–	–
O=C(Nc1ccc(CN2CCOCC2)cc1)c1ccc(-c2cccc([N+](=O)[O-])c2)o1	20.6µM	16.4µM	–	?	–
O=C(/C=C/c1cccnc1)c1ccc([N+](=O)[O-])cc1	–	?	?	–	–
CCN1CCOC(=O)C1CC(=O)Nc1cc(Cl)ccc1OC (centres undefined)	4.6µM	2.6µM	·	·	·
CCc1ccccc1N(C)C(=O)Nc1cn(CC(C)C)c(=O)c2ccccc12	15µM	23µM	·	·	·
COc1ccc(Cn2cc3c(-c4ccc(F)cc4)nnc-3c3cc(OC)c(OC)cc32)cc1	4.1µM	4.1µM	?	–	?
COc1ccccc1CNC(=O)COC(=O)c1cnc(C)cn1	–	–	–	–	–
SMILES	DT40 TDP1 CPT	DT40 TDP1 no CPT	HT1080NT lethal	IL1B secr inh	HT1080 IDH1KD tx
COc1cc2cc(C(c3nnnn3C3CCCCC3)N(C)C3CCCCC3)c(=O)[nH]c2cc1OC (centres undefined)	23µM	?	?	?	?
Cc1ccc(CN2CC(C(=O)Nc3cc(C)ccn3)CC2=O)cc1 (centres undefined)	–	–	–	–	–
Cc1cccc(CNc2ccnc(-c3ccccc3C(F)(F)F)n2)c1	18µM	?	·	·	·
CSc1ccc(CCNC(=O)CCCn2c(=O)c3cccn3c3ccccc32)cc1	?	18µM	·	·	·
C=C1CCC[C@]2(C)C[C@H]3OC(=O)C(CN4CC(C)OC(C)C4)[C@H]3C[C@@H]12 (some centres undefined)	?	?	?	-71	?
COc1ccc(NC(=O)Cn2ccc3c(OC)cccc3c2=O)cc1	–	–	–	–	–
CCOc1ccccc1NC(=S)/C(=C(\[O-])c1ccc2c(c1)OCCO2)[n+]1ccc(CC)cc1	21µM	·	–	–	–

Source: PubChem BioAssay
